From PubChem BioAssay
Shown are actives, neighbours in structure and some others; about 22% of the full set was active somewhere.
Measles CPE: protection of cells from measles virus. Measles virus-infected cells, CPE protection, absorbance. protection (pct of control), % at 4 µM. hit rate 1.5% among 140,000. AID 841; in the data active = protection mostly above about 24%, no sharp cut-off; inactive = mostly below about 26%
CYP2C9 act: activators of human CYP2C9; P11712; recombinant CYP2C9, luciferin-H conversion, luminescence; hits give high values; factor 1 = untreated enzyme, 0 = blocked; activation factor at 5 µM; hit rate 1.4% among 96,000; AID 1024;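 active = activation factor of 2 or more for CYP2C9 at a 5 µM dose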;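 also: 0 = sulfaphenazole-blocked wells and 1 = vehicle-only wells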
CYP2C19 inh: inhibitors of human CYP2C19. hit rate 21% among 96,000. P33261. inhibition, % at 5 µM. CYP2C19 Supersomes, luciferin-H EGE luminescence, 30 min;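 active = CYP2C19 inhibition above a set limit at 5 µM in the primary screen, cut at about 50% in these data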;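 also: plate controls were negative control wells for no effect and 2.5 mM tranylcypromine positive control for full effect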
Target sequence (P33261 whole entry, looked up): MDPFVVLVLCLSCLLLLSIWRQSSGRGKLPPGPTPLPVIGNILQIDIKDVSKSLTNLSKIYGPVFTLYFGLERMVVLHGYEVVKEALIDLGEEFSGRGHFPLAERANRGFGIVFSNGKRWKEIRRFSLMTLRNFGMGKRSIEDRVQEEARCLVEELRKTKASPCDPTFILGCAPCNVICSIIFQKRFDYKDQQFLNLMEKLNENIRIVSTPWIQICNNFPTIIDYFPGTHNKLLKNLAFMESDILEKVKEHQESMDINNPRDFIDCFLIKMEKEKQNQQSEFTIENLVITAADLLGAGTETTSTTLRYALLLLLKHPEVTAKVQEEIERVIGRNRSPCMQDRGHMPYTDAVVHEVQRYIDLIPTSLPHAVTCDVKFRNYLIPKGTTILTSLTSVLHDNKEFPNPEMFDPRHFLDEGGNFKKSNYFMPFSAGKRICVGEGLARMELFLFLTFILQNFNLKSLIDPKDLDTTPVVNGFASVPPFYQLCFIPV
CYP2C19 act: activators of human cytochrome P450 2C19. P33261. recombinant CYP2C19, luciferin-H EGE luminescence; hits give high values; 0 = fully inhibited enzyme, 1 = untreated enzyme. activation factor at 5 µM. 96,000 tested, under 10 active. AID 1025;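 active = activation factor of at least 2 at 5 µM in the primary screen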;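 also: 0 = wells with 2.5 mM tranylcypromine and 1 = vehicle-only wells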
CYP2C9 inhib: blocks human cytochrome P450 2C9. CYP2C9 Supersomes, luciferin-H conversion, luminescence. inhibition, % at 5 µM. hit rate 20% among 96,000. AID 777;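 active = blocking of liver enzyme CYP2C9 beyond about 50% at 5 µM, limit read from the data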
* marks the source's active call; other numbers are inactive results; nt = no result given.

SMILES | Measles CPE | CYP2C9 act | CYP2C19 inh | CYP2C19 act | CYP2C9 inhib
C=CCn1c(O)c(N=NC(=O)CNC(=O)/C=C/c2ccco2)c2ccccc21 | 5.3 | 0.3 | 48.9 | 0.5 | 70.6*
CCn1c(COc2ccc3c(c2)CCCC3)nnc1SCC(=O)Nc1nccs1 | 5.2 | 0.9 | 10.3 | 0.9 | 6.7
CCCn1cnc2sc(CC)cc2c1=O | 5.3 | nt | nt | nt | nt
Cc1cc(C(=O)N2CCN(C/C=C/c3ccccc3)CC2)cs1 | 3.0 | 0.4 | 59.3* | 0.4 | 61.0*
COC(=O)c1cccc(NC(=O)C2COc3ccccc3O2)c1C (centres undefined) | 22.9 | 0.7 | 64.0* | 0.4 | 27.7
N#Cc1cc2ccccc2nc1SCC(=O)Nc1ccc(S(=O)(=O)N2CCCC2)cc1 | 7.4 | 0.1 | 37.5 | 0.6 | 89.6*
O=[N+]([O-])c1cnccc1Nc1ccc(F)cc1 | 6.3 | nt | nt | nt | nt
CCc1nn2cc(-c3ccccc3)nc2s1 | 10.1 | 0.4 | 88.0* | 0.1 | 58.8*
Cc1ccc(CSCCNC(=O)c2cccc([N+](=O)[O-])c2)cc1 | 6.4 | nt | nt | nt | nt
O=c1cc(-c2ccccc2)nc2nc(CCc3ccccc3)[nH]n12 | 3.1 | 0.3 | -11.6 | 1.1 | 72.3*
CC1CC(C)CN(C2CCN(Cc3cccnc3)CC2)C1 (centres undefined) | 26.8 | 0.9 | 2.6 | 1 | 12.2
COc1ccc2oc(=O)c(C(C)=O)cc2c1 | 42.0* | 1 | 9.6 | 0.9 | 4.2
COc1ccccc1Nc1nc(C2(C)CCC(=O)O2)cs1 (centres undefined) | 19.0 | 0.6 | 81.4* | 0.2 | 38.9
O=C(NCc1ccco1)C1CCN(C(=O)c2cc3sccc3n2Cc2ccc(Cl)cc2)CC1 | 4.3 | 0.2 | 64.7* | 0.4 | 77.2*
Cc1cc(C#N)c(C)n1-c1cc(C(F)(F)F)ccc1N1CCOCC1 | 3.3 | 0.7 | 99.4* | 0 | 25.9
CCCCNC(=O)c1onc(CSc2cccc(Cl)c2)c1C(=O)O | 9.6 | 0.2 | 28.1 | 0.7 | 84.2*
CCN(CC)C(=O)CSCc1cnn(-c2ccccc2)c1-n1cccc1 | 4.1 | 0.6 | 49.6 | 0.5 | 38.6
CCOc1cc(C(=O)NCc2ccncc2)cc(OCC)c1OCC | 15.8 | 0.1 | 83.8* | 0.2 | 92.5*
Cc1ncsc1CCSc1n[nH]c(=O)n1-c1ccccc1 | 2.9 | 1 | 40.1 | 0.6 | 2.1
OCCN1CCOCCN(CCO)CCOCC1 | 2.9 | 1 | 1.9 | 1 | 4.2
O=C(NCc1ccco1)c1ccc2c(=O)n(Cc3ccco3)c(SCC(=O)N3CCCC3)nc2c1 | 2.4 | 0.4 | 22.8 | 0.8 | 63.7*
CC(=C\c1ccco1)/C=C(\C#N)C(=O)NCCc1c[nH]c2ccccc12 | 1.5 | nt | nt | nt | nt
Cc1cc(Nc2ncc(Cl)cc2Cl)n(-c2ccccc2)n1 | 7.9 | nt | nt | nt | nt
Cc1n[nH]c(=O)nc1NCc1ccc(Cl)cc1 | 36.3* | 1.3 | -5.1 | 1.1 | -25.4
O=C(CNS(=O)(=O)c1cccs1)N1CCCC1 | 3.8 | 1 | 9.6 | 0.9 | -4.0
SMILES | Measles CPE | CYP2C9 act | CYP2C19 inh | CYP2C19 act | CYP2C9 inhib
Cn1c(-c2ccc(F)cc2)cnc1NCc1ccc(F)cc1 | 5.3 | 0.7 | 68.9* | 0.3 | 28.1
Cc1ccc(NC(=O)C2C(c3ccccc3)C2(Cl)Cl)c(C)c1 (centres undefined) | 2.3 | 0.5 | 96.9* | 0 | 52.5*
C=CCOC(=O)COc1ccc2c(C)c(CC)c(=O)oc2c1 | 4.1 | 1 | 64.3* | 0.4 | -4.2
Cc1ccc(NC(=O)CCCCCCCCCCC2COCCO2)c(C)c1 (centres undefined) | 0.6 | nt | nt | nt | nt
Cc1cc(C)cc(N(C(=O)Cn2nnc3ccccc32)C(C(=O)NCc2ccco2)c2ccncc2)c1 (centres undefined) | 3.2 | 0.9 | 33.2 | 0.7 | 13.3
Cc1cccc(OCc2nc(C#N)c(N3CC(C)CC(C)C3)o2)c1 (centres undefined) | 7.2 | 0.2 | 82.4* | 0.2 | 78.1*
COc1ccc(CCNC(=O)NC23CC4CC(CC(C4)C2)C3)cc1 | 3.6 | 0.8 | 52.6* | 0.5 | 22.9
Cc1cc(=O)[nH]c(SCC(=O)Nc2ccc(S(=O)(=O)N3CCCCC3)cc2)n1 | 36.6 | 0.2 | 26.5 | 0.7 | 79.8*
Cn1c(=O)c2c(nc(NCc3ccccc3)n2Cc2ccc(F)cc2)n(C)c1=O | 22.7 | nt | nt | nt | nt
COC(=O)c1ccc(C(=O)OC)c(NC(=O)CCC(=O)O)c1 | 16.3 | 1.3 | -1.6 | 1 | -32.9
COc1ccc(OCC(=O)N2CCN(c3nnc(-c4ccccc4)c4ccccc34)CC2)cc1 | 4.6 | 0.6 | 50.0* | 0.5 | 42.6
CCCn1c(=O)[nH]c(=O)c2c1nc(-c1ccc(OC(F)F)c(OC)c1)n2CCOC | 27.1 | 0.5 | 44.8 | 0.6 | 53.9*
O=C(/C=C/c1ccccc1)NC1CCSC1=O (centres undefined) | 2.8 | nt | nt | nt | nt
COc1ccc(CCn2c(=O)[nH]c3cc(C(=O)NCCN4CCOCC4)ccc3c2=O)cc1OC | 7.5 | 0.6 | -18.6 | 1.2 | 42.3
Cc1c(NC(=O)c2ccc(F)c(S(=O)(=O)N3CCOCC3)c2)c(=O)n(-c2ccccc2)n1C | 19.1 | 1.1 | -19.6 | 1.2 | -9.5
COCCNC(=O)CCSc1nc(-c2ccc(OC)cc2)cc(C(F)(F)F)n1 | 10.4 | nt | nt | nt | nt
Cc1ccc(-n2ncc(C#N)c2/N=C/N2CCOCC2)cc1 | 16.9 | 0.4 | 85.3* | 0.1 | 64.9*
Fc1ccccc1N1CCN(C(c2ccncc2)c2nnnn2C2CCCC2)CC1 (centres undefined) | 18.2 | 0.4 | 85.6* | 0.1 | 64.5*
Cc1ccc(S(=O)(=O)CCC(=O)OCC(=O)c2ccc(C)c(C)c2)cc1 | 29.9* | nt | nt | nt | nt
N#Cc1c(N2CCCC2)nc(N)c2c(N)nc(N3CCCC3)cc12 | 6.3 | 0.4 | 39.7 | 0.6 | 61.1*
O=C(O)c1nn(-c2ccc(Cl)cc2)ccc1=O | 14.6 | 1.1 | -7.3 | 1.1 | -8.6
O=C(CN1C(=O)c2ccccc2C1=O)N1CCN(c2nnc(-c3ccccc3)c3ccccc23)CC1 | 16.9 | 1 | -14.3 | 1.1 | -4.4
COc1ccc(CN2CCN(c3ccccn3)CC2)cc1OCc1ccccc1 | 18.1 | 0.6 | 47.0 | 0.5 | 37.8
Cn1c(-c2ccc(F)cc2)cnc1NCc1ccc(C#N)cc1 | 6.0 | 0.4 | 64.4* | 0.4 | 56.6*
Nc1cc(C2CCCC2)nn1-c1ccccc1 | 16.1 | 0.7 | 92.4* | 0.1 | 34.8
SMILES | Measles CPE | CYP2C9 act | CYP2C19 inh | CYP2C19 act | CYP2C9 inhib
Cc1ccc(-c2cc(C(F)F)n3ncc(C(=O)N4CCN(c5ccccn5)CC4)c3n2)cc1 | 5.2 | 0.4 | 46.4 | 0.5 | 56.8*
Cc1cccc(CN2CCC(CNC(=O)C3CCCN(S(=O)(=O)c4cnc[nH]4)C3)CC2)c1 (centres undefined) | 9.3 | 1 | -6.0 | 1.1 | -1.4
CC(C)NC(=O)C1CCCN(S(=O)(=O)c2ccc(-n3cnnn3)cc2)C1 (centres undefined) | 6.9 | 0.5 | 13.1 | 0.9 | 50.7*
COc1cccc(-c2nnc(SCC(=O)Nc3ccc(OC)c(OC)c3)n2N)c1 | 4.5 | 0.7 | 0.8 | 1 | 30.8
CCOC(=O)N1C2C=C(C)[C@@H]2[C@@H]2CC(=O)N21 (some centres undefined) | 1.9 | nt | nt | nt | nt
Cc1cc(C)c2c(=O)[nH]c(SCC(=O)Nc3ccc(N(C)C)cc3)nc2n1 | 3.6 | 0.4 | 41.8 | 0.6 | 58.3*
CCn1c(SCC(=O)NC2CCCCC2)nnc1-c1cccs1 | 6.8 | 0.8 | 17.7 | 0.8 | 19.7
